Here are results for six compounds from PubChem BioAssay (NCATS).

Where “and” joins values, the source holds several entries; their conditions need not be identical. Identical values can stand only once. A number with no mark means an inactive call. Results filed as inconclusive are left out. Calls of active or inactive are those of the source. Unless noted, the call rests on the fitted dose curve; in most records, active means well fitted curve in the direction sought with a large enough effect; inconclusive means small, poorly fitted or top-dose-only effect, or another doubt; inactive means no such curve, though single readings can be large; an effect the other way counts as inactive or inconclusive. Some results are limits rather than exact numbers.

A short description of assay [1]: Cell Viability - Jurkat (AID 426;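 active means dose-dependent loss of cell ATP signal giving a full or clear fitted curve, ranked by lower potency value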; further: potency means the concentration at half of the fitted maximal effect). Conditions: qHTS. An outline of the steps:
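qHTS, 1536-well; Jurkat E6-1, 5000 cells/well, complete medium; cpd 40 hr, 37 °C; CellTiter-Glo 20 min RT; luminescence. AC50 by Hill fit.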

Assay [2] is described as follows: Cell Viability - Hek293 (AID 427;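 active means compounds whose dose-response curve shows a full or clear partial loss of cell viability, called from curve shape rather than a numeric limit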;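 further: potency means the concentration at half of the fitted maximal effect; cells exposed to compound for 40 hours at 37 °C before reading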). The following applies: qHTS. Put shortly:
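HEK293 cells in complete medium were exposed to compound for 40 hr at 37 °C, then cellular ATP was read by CellTiter-Glo luminescence. Data were normalized to DMSO (basal) and 100 uM tamoxifen (100% inhibition), and AC50 came from Hill fits.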

Assay [3] can be described thus: Cell Viability - SH-SY5Y (AID 544).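 Further: 0% = DMSO alone and -100% = 100 µM tamoxifen; nearly all actives have a fitted effect of over 55% in size.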 Conditions: SH-SY5Y neuroblastoma cell viability; viability change, negative = cytotoxic: at 92.2 µM (top of the series). Put shortly: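 Luminescent ATP read-out (CellTiter-Glo) measures loss of viable SH-SY5Y neuroblastoma cells after 40 hr compound exposure at 37 °C. AC50 values derive from standard Hill modelling of qHTS concentration-response data.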

A short description of assay [4]: Cellular Toxicity (caspase-3) BJ (AID 658). Conditions: BJ fibroblasts, luminescence; Potency: caspase-3 activation; series mostly up to 91.7 µM. An outline of the steps: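 Readout: Caspase-Glo 3/7 luminescence increase in BJ cells after 16 hr treatment at 37 °C. Staurosporine and tamoxifen served as positive controls; AC50 values came from Hill modelling of data normalized to DMSO and 10 uM staurosporine.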

Assay [5] is described as follows: Cellular Toxicity (caspase-3) MRC-5 (AID 659). Conditions: MRC-5 cells, luminescence, normalized: DMSO 0%, 10 µM staurosporine 100%; series mostly up to 91.7 µM. An outline of the steps: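 Concentration-dependent caspase 3/7 activation is measured in human normal lung fibroblasts (MRC-5) following 16-hour treatment. AC50 values come from standard Hill-equation modeling of luminescence normalized to DMSO and 10 uM staurosporine.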

The target in assay [6] is Glucocorticoid receptor (Homo sapiens) (UniProt P04150). Put plainly: qHTS assay for small molecule agonists of glucocorticoid receptor signaling (AID 588532; active means well fitted curve in the direction sought with a large enough effect in the signal ratio, with a control signal flat; the % refers to the signal ratio;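 further: 100% = dexamethasone at 0.1 µM and 0% = DMSO only wells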). Conditions: HeLa MMTV-bla, beta-lactamase ratio, agonist, 18 h; stronger effect = higher value; percent of dexamethasone control, DMSO zero. Put shortly:
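Using MMTV-bla HeLa cells in medium with 1% stripped FBS and 25 mM HEPES, compounds were titrated and incubated overnight-length (18 h). Beta-lactamase cleavage of CCF4 was quantified by dual-emission fluorescence.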

Assay [7] concerns the target Vitamin D3 receptor (Homo sapiens) (UniProt P11473). Put plainly: qHTS assay for small molecule antagonists of vitamin D receptor signaling (AID 588541; calls by dose curve;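 further: receptor activated by calcitriol during compound treatment; on the % scale 0 is the no-effect control and ±100 the full control effect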). The following applies: HEK293T VDR-UAS-bla, beta-lactamase ratio, antagonist mode; series mostly up to 76.7 µM. An outline of the steps: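 Antagonist-mode beta-lactamase reporter assay: HEK293T VDR-UAS-bla cells were exposed to titrated compound alongside 1-alpha,25-dihydroxyvitamin D3 at 3 nM final for 16 h. Values were normalized to the 50 nM agonist control and DMSO basal, with IC50 and efficacy from Hill equation fits.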

Assay [8] has the same target. As to the kind of experiment: qHTS assay for small molecule agonists of vitamin D receptor signaling (AID 588543; calls by dose curve;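 further: 0% = DMSO basal and 100% = reference agonist control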). The following applies: HEK293T VDR-UAS-bla, beta-lactamase ratio, 16 h; series mostly up to 76.8 µM. An outline of the steps:
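β-lactamase reporter, VDR-UAS-bla HEK293T, agonist mode. Cells plated 5 h at 37 °C, compound titration 16 h at 37 °C, CCF4 dye 2 h RT, ratio 460/530 nm. Hill fit → EC50, efficacy vs 50 nM 1α,25-(OH)2D3.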

Assay [9] concerns the target Thyroid hormone receptor beta (Homo sapiens) (UniProt P10828). As to the kind of experiment: qHTS assay for small molecule agonists of thyroid hormone receptor beta signaling (AID 588545; calls by dose curve). Conditions: TR-UAS-bla GripTite HEK 293, beta-lactamase ratio, agonist mode, 18 h; series mostly up to 76.7 µM. An outline of the steps:
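Cells (2500/well) were seeded, incubated 4 hrs at 37 C, dosed with a compound series, incubated 18 hrs, loaded with CCF4 dye for 2 hrs at RT, then read for fluorescence. Data were scaled between DMSO (0%) and 10 nM T3 (100%).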

Assay [10] deals with Voltage-gated inwardly rectifying potassium channel KCNH2 (Homo sapiens) (UniProt Q12809). As to the kind of experiment: qHTS Assay for Small Molecule Inhibitors of the Human hERG Channel Activity (AID 588834).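 Further: top concentration of the series differs between compounds; on the % scale 0 is the no-effect control and ±100 the full control effect; lower thallium flux fluorescence means stronger hERG block; nearly all actives have a fitted effect of over 50% in size.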 The following applies: U2OS BacMam hERG, FluxOR thallium flux fluorescence; series mostly up to 92.2 µM. An outline of the steps: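 Concentration-response qHTS measuring drop in thallium-sensitive dye signal. U2OS cells carrying BacMam hERG; compound exposure ~10 min, then stimulation buffer and 2 min read at 1 sec intervals.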

A short description of assay [11]: qHTS assay for small molecule agonists of the antioxidant response element (ARE) signaling pathway (AID 651741; active means well fitted activation curve with a large enough effect in the signal ratio; the % refers to the signal ratio; further: potency means the concentration at half of the fitted maximal effect; on activation: % of control where 0% means no effect). Conditions: HepG2 ARE-bla reporter, beta-lactamase FRET ratio, 16 h; series mostly up to 96 µM. Put shortly:
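Quantitative HTS in HepG2 cells stably expressing an ARE-beta-lactamase reporter; 16 h compound exposure at 37 C, followed by 2 h room-temperature incubation with LiveBLAzer B/G FRET substrate and fluorescence measurement.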

A short description of assay [12]: qHTS assay for small molecule activators of the p53 signaling pathway (AID 651743; active means well fitted activation curve with a large enough effect in the signal ratio, not every such curve was filed as active; the % refers to the signal ratio; further: % of control where 0% means no effect). Conditions: HCT-116 p53RE-bla, beta-lactamase FRET ratio, 16 h; activation: stronger effect = higher value. An outline of the steps: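 Read-out is fluorescence intensity from the LiveBLAzer B/G FRET substrate, added for 2 hours at room temperature after HCT-116 p53RE-bla cells had been incubated with compounds for 16 hours at 37 C.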

Assay [13] is described as follows: qHTS assay for small molecule disruptors of the mitochondrial membrane potential - 1 hr assay (AID 651754; calls by dose curve; further: nearly all actives have a fitted effect of over 35% in size; further: potency means the concentration at half of the fitted maximal effect). Conditions: series mostly up to 92.2 µM. An outline of the steps: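 HepG2, 2,000 cells/well, overnight attachment; cpd or DMSO 1 hr, 37C/5% CO2; Mito-MPS dye 30 min, 37C; fluorescence monomer (490/535) and aggregate (540/590).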
In assay [14] the target is Tumor necrosis factor (Homo sapiens) (UniProt P01375). As to the kind of experiment: qHTS assay to identify small molecules that stimulate Tumor Necrosis Factor-alpha (TNF-alpha) secretion (AID 651757; active means well fitted curve in the direction sought with a large enough effect in the signal ratio; the % refers to the signal ratio; further: 0% is about no effect). The following applies: Human cells, HTRF 665/615 ratio; series mostly up to 92.2 µM. Put shortly: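 Read-out is HTRF, a TR-FRET sandwich of cryptate- and XL665-labeled anti-TNF-alpha antibodies detecting cytokine secreted by THP-1 cells. Cells had been incubated with test compounds at 37 C for 17 hrs beforehand.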

The target in assay [15] is Nuclear receptor ROR-gamma (Homo sapiens) (UniProt P51449). As to the kind of experiment: qHTS assay for small molecule antagonists of the retinoid-related orphan receptor gamma (ROR-gamma) signaling pathway (AID 651802). Further: nearly all actives have a fitted effect of over 60% in size. Further: potency means the concentration at half of the fitted maximal effect. The following applies: ROR-gamma antagonist cell reporter assay; series mostly up to 92.2 µM. An outline of the steps: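 CHO, TET-inducible ROR + RORE-LUC reporter, 1536-well qHTS. Compound pinned, doxycycline added, 16hr 37C/5% CO2. ONE-Glo, 30 min RT, luminescence; signal drop scored as antagonism.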

A short description of assay [16]: qHTS assay for small molecule antagonists of the retinoid-related orphan receptor gamma (ROR-gamma) signaling pathway - cell viability counter screen (AID 720652; active means well fitted curve in the direction sought with a large enough effect in the repeat runs; an effect the other way counts as inactive or inconclusive;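 further: compound exposure lasted 16 hr before ATP read; on the % scale 0 is the no-effect control and ±100 the full control effect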). Conditions: RORgamma reporter cell line viability counter screen; series mostly up to 92.2 µM. Put shortly:
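Luminescence from CellTiter-Glo after 30 min at room temperature reported cellular ATP as the cytotoxicity measure. Cells were the CHO reporter line with doxycycline-induced ROR-gamma expression, exposed to compound for 16 hr at 37 C.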

A short description of assay [17]: qHTS assay for small molecule activators of the human pregnane X receptor (PXR) signaling pathway (AID 720659; call rule not given here; further: 0% is about no effect). Conditions: DPX-2 HepG2 CYP3A4-luciferase, 24 h; series mostly up to 92.3 µM.
The target of assay [18] is Cytochrome P450 3A4 (Homo sapiens) (UniProt P08684). Put plainly: qHTS Assay for Inhibitors and Substrates of Cytochrome P450 3A4 (AID 884). Further: on the % scale 0 is the no-effect control and ±100 the full control effect; nearly all actives have a fitted effect of over 50% in size. Conditions: recombinant CYP3A4, Luciferin-PPXE luminescence; series mostly up to 57.1 µM. Put shortly:
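20 nM human CYP3A4 with 25 uM Luciferin-PPXE (at KM) in 200 mM KPO4, preincubated 10 min with compound; NADPH regeneration started a 60 min RT reaction. Luciferin detected by luminescence, normalized to 57 uM ketoconazole as full inhibition.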

Assay [19] in a line: qHTS assay for small molecule activators of the nuclear factor-kappa B (NF-kB) signaling pathway (AID 651749; active means well fitted activation curve with a large enough effect in the signal ratio; the % refers to the signal ratio; further: % of control where 0% means no effect). The following applies: NF-kB-bla ME-180 cells, beta-lactamase FRET ratio, 16 h; stronger effect = higher value. Put shortly:
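Readout: beta-lactamase reporter driven by an NF-kB response element, detected fluorescently as loss of FRET. Cells were the ME-180 line, treated 16 hr at 37C with pin-transferred compound.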

Assay [20] in a line: Cell Viability - NIH 3T3 (AID 541).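 Further: plate controls were DMSO alone for no effect and tamoxifen positive control for full effect; nearly all actives have a fitted effect of over 25% in size.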 Conditions: NIH 3T3 cell viability, qHTS; activity change, negative = cytotoxicity: at 92.2 µM (top of the series). An outline of the steps: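 Luminescent ATP signal (CellTiter-Glo) served as the viability read-out after NIH 3T3 cells were exposed to compounds over a concentration range for 40 hr at 37 °C. Hill-equation modelling of concentration-response data gave AC50.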

Chain of Nuclear receptor ROR-gamma (Homo sapiens) (P51449 whole entry, looked up): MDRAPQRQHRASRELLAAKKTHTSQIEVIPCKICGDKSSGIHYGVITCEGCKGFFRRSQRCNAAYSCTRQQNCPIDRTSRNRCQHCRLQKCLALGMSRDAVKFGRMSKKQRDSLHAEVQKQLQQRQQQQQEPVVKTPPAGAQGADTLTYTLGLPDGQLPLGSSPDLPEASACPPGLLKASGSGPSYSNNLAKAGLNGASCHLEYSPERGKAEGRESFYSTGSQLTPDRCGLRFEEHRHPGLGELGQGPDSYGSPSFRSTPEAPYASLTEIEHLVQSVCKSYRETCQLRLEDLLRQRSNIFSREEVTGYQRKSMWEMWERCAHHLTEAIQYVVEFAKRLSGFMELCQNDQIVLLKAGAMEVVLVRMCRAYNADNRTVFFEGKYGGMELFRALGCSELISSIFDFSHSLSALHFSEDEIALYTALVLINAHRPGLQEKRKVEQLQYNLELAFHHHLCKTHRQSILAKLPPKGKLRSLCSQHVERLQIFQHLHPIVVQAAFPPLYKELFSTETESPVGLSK
Chain of Thyroid hormone receptor beta (Homo sapiens) (P10828 whole entry, looked up): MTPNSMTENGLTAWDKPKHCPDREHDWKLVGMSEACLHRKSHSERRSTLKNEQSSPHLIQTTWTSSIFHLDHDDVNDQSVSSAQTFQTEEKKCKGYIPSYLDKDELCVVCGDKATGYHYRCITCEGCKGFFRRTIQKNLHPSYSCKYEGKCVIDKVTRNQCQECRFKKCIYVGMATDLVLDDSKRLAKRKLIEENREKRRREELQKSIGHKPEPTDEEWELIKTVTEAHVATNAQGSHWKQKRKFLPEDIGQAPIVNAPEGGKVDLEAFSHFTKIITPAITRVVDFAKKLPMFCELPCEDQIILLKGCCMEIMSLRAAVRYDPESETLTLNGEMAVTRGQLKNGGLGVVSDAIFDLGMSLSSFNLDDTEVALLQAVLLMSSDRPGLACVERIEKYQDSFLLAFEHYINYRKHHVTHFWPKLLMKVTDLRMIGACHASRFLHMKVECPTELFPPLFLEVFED
Chain of Voltage-gated inwardly rectifying potassium channel KCNH2 (Homo sapiens) (Q12809 whole entry, looked up): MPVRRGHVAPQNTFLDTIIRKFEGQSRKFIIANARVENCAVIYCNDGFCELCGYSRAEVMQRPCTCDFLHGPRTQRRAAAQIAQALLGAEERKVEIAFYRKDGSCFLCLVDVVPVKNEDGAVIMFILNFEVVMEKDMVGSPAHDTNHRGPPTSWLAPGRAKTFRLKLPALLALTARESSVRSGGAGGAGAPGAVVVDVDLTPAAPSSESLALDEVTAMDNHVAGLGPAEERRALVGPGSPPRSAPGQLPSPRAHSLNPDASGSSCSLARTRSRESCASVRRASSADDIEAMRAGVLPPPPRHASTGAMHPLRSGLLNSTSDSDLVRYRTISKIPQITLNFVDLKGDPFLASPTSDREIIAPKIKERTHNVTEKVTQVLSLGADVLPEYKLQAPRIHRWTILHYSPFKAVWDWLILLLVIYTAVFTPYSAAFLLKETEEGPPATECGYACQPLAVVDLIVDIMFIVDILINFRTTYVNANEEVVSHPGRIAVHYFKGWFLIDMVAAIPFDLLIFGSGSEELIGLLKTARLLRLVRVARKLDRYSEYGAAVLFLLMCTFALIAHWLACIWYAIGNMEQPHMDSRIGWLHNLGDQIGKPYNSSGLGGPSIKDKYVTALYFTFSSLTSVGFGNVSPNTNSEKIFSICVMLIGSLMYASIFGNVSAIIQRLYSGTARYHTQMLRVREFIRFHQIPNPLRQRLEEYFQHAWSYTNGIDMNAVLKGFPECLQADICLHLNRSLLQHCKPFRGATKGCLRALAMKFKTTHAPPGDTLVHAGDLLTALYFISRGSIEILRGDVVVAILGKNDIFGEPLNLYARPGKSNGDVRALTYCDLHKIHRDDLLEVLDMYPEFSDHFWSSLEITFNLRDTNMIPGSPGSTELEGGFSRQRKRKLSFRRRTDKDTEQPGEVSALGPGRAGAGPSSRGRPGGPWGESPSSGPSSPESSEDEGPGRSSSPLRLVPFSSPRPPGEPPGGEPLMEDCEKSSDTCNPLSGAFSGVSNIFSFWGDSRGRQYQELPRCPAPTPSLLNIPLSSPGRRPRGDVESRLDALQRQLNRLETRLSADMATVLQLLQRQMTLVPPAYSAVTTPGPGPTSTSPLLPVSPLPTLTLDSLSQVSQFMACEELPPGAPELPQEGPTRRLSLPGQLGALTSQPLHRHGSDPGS
Chain of Cytochrome P450 3A4 (Homo sapiens) (P08684 whole entry, looked up): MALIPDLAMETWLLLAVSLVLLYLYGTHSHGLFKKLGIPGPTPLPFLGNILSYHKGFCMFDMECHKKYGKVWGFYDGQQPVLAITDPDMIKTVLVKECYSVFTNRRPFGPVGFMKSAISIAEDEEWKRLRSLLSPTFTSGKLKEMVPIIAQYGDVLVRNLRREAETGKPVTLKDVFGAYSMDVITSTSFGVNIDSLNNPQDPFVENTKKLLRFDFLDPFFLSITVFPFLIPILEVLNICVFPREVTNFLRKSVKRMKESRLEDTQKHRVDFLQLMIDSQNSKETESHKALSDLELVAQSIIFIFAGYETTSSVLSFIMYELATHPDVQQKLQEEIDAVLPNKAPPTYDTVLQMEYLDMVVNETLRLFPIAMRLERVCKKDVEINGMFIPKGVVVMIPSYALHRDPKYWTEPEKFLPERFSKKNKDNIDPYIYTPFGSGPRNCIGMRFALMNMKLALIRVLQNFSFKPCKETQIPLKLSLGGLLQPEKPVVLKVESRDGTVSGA
Chain of Vitamin D3 receptor (Homo sapiens) (P11473 whole entry, looked up): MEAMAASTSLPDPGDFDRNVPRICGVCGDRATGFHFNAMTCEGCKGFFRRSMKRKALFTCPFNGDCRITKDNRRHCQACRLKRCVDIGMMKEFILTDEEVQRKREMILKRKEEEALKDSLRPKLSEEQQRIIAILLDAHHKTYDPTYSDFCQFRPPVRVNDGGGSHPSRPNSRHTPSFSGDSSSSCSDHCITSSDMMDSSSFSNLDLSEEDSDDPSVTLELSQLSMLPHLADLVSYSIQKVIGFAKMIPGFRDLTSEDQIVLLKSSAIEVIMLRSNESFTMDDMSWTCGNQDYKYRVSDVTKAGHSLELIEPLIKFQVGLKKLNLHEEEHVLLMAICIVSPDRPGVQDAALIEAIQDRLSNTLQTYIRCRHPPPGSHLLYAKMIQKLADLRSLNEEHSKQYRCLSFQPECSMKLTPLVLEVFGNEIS
Chain of Tumor necrosis factor (Homo sapiens) (P01375 whole entry, looked up): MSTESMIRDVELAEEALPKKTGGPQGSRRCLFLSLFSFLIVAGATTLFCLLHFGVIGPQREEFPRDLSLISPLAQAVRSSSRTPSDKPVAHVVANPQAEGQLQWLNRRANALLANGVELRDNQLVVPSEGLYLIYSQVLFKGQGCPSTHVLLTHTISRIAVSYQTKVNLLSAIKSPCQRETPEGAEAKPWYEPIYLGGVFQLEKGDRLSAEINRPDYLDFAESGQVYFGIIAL
Chain of Glucocorticoid receptor (Homo sapiens) (P04150 whole entry, looked up): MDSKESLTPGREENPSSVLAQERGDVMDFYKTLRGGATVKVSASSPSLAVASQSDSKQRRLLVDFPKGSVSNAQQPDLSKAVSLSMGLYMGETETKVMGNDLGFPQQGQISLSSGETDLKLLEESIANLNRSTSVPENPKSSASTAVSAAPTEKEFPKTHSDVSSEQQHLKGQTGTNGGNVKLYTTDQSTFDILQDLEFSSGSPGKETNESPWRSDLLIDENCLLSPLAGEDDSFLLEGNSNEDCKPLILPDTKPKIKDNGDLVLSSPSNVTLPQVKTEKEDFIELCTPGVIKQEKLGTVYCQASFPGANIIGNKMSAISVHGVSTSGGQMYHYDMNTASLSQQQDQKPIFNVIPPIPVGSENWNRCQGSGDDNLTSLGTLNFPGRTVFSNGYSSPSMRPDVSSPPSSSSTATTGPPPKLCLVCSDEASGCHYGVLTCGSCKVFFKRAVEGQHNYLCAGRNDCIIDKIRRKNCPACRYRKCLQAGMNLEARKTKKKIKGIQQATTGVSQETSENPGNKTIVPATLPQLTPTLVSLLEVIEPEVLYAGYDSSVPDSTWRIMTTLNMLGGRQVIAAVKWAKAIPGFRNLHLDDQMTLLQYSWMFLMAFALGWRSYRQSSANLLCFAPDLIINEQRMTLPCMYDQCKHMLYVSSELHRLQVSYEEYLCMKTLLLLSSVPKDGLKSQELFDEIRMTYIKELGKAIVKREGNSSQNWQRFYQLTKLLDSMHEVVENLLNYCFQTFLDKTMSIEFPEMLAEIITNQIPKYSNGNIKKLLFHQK

Regarding `Oc1ccc2c(c1)OCO2`, the Potency in assay [1] and in assay [2] was more than 92 µM each time. In addition, the Potency result in assay [3], in [4], in assay [7], in assay [8], in [9] and in assay [10] was “inactive” in each case. The Potency entry in assay [11], in assay [13], in [14], in assay [15] and in [16] was “inactive” each time. Besides, the outcome in assay [5] and in assay [17] was inactive. Further, the activation in assay [6] was -0.95%; in assay [12] it was 4.65%.
Consider `O=[N+]([O-])c1ccc(F)cc1F`, for which the Potency in assay [1] and in [2] was more than 92 µM throughout. Besides, the Potency result in [3], in assay [4], in assay [18], in assay [7], in assay [8] and in assay [9] was “inactive” each time. The Potency result in assay [10], in [11], in [13], in [14], in [15] and in assay [16] was “inactive” throughout. Besides, the outcome in assay [5] and in assay [17] was inactive. The activation in assay [12] is -3.21%; in assay [19] it was 0.374%.
Turning to `c1c[nH]cn1`, the Potency in assay [1] and in assay [2] was more than 92 µM in each case. For the same compound, the activity change, negative = cytotoxicity in assay [20] was -10%. Moreover, the Potency result in assay [3], in assay [4], in [18], in [7], in assay [8] and in [9] was “inactive” each time. The Potency result in assay [10], in assay [11], in [13], in assay [14] and in assay [16] was “inactive” in each case. The result in assay [5] and in assay [17] was inactive. For the same compound, the results for the activation in assay [6], in assay [12] and in assay [19] were -7.19%, -1.43% and 0.0227%, respectively.
`CC(C)OCC1CO1` (stereo not given): the Potency in [1] and in [2] was more than 92 µM each time. In addition, the activity change, negative = cytotoxicity in [20] was -16.9%. The Potency entry in assay [3], in [18], in assay [7], in assay [8], in assay [9] and in [10] was “inactive” each time. Besides, the Potency entry in [11], in assay [13], in assay [14] and in assay [16] was “inactive” throughout. The compound was called inactive in [5] and in assay [17]. Further, the activation in assay [6] was -3.64%; in [12] it was 0.641%; in assay [19], 0.599%.
With `CCCCNCC`, the Potency in assay [1] and in assay [2] was more than 92 µM each time. Moreover, the activity change, negative = cytotoxicity in assay [20] is -8.38%. Moreover, the Potency entry in assay [3], in assay [11], in assay [13], in assay [14], in assay [15] and in assay [16] was “inactive” each time. The activation in [6] was -12.1%. Also, in [17], the call was inactive.
In the case of `Nc1cc([N+](=O)[O-])ccc1O`, the Potency in [1] was more than 92 µM; in assay [2], more than 92 µM; in assay [11], 29.8 µM (active) and 12.2 µM (active); in assay [13], 29.8 µM (active); in assay [15] it was 23.7 µM (active). Moreover, the Potency result in [3], in [18], in assay [7], in [8], in assay [9] and in assay [10] was “inactive” in each case. Moreover, in assay [16], the Potency result was “inactive”. In addition, the outcome in assay [5] and in assay [17] was inactive. For the same compound, the activation in assay [6] is -3.65% and -4.48%; in assay [12], -1.58% and -3.77%; in assay [19], -0.245% and -0.938%.
